HSP90 refold inh – HSP90 refolding inhibition in rabbit reticulocyte lysate; luciferase refolding luminescence, 3 h; inhibition, % at 5.6 µM; hit rate 0.91% among 290,000;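 active means inhibition above the screen-wide mean plus 3 SD, computed separately per campaign, cut at about 16% in these data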;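 further: 0% = DMSO wells and 100% = 60 µM geldanamycin wells; inhibitors lower the luminescence because luciferase stays unfolded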
HSF-1 act – increases HSF-1 driven luciferase reporter signal; NIH3T3-HGL HSF-1 luciferase reporter, MG132, 8 h; 100% = twice DMSO control signal; activation, % at 9 µM; AID 504408; hit rate 1.7% among 300,000;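 active means mean replicate activation of at least 50% with a set share of replicates each reaching 50%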;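 further: 0% = median of the neutral control wells and 100% = twice that signal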
NR0B1 inh – NR0B1 (DAX1) inhibition | inhibition, % at 6.75 µM | hit rate 0.99% among 340,000 | P51843 | HEK293 Gal4-DAX1 luciferase reporter, luminescence;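 active means inhibition above the mean over all tested compounds plus 3 SD, cut at about 4.2% in these data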;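 further: 0% = DAX1-transfected cells with DMSO and 100% = empty-vector control cells with DMSO; inhibition shows as a rise in luminescence from relieved DAX1 repression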
Target sequence (P51843 207-470 limits assumed): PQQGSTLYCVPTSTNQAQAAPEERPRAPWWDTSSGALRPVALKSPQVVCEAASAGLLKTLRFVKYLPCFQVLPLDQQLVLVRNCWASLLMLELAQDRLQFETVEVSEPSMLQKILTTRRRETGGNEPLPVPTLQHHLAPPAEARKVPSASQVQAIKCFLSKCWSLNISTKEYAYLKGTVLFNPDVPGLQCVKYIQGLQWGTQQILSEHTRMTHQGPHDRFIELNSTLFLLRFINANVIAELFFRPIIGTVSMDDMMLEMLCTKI
AHR act – activates the human aryl hydrocarbon receptor. AHR-responsive luciferase reporter cells, luminescence. hit rate 2.5% among 320,000. activation, % at 5 µM; in the data active means activation above about 47%;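 further: 0% = vehicle wells and 100% = reference agonist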
HSF1 inh – HSF1 inhibition | NIH3T3-HGL HSE-luciferase, MG132-induced, luminescence 8 h; stronger effect = lower value | activity change, negative = inhibition, % at 7.5 µM (by protocol) | hit rate 0.77% among 300,000;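 active means more than half of replicate wells show activity change below -50%, luminescence cut by over half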;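 further: luciferase reports HSF-1 transcriptional activity via heat shock element; 0% = median of DMSO wells and -100% = zero luminescence signal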
GAA850 FXN act – activators of GAA850 frataxin (FXN) promoter; HEK293 lucGAA850 FXN promoter luciferase reporter, 24 h; percent of 10 µM SAHA response; activation, % at 6 µM; hit rate 0.56% among 360,000; AID 540364;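 active means activation above the average of all compounds screened plus 3 SD, cutoff fixed separately per campaign, cut at about 7.5% in these data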;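 further: 0% = DMSO wells and 100% = 10 µM SAHA wells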
* marks the source's active call; other numbers are inactive results; / = no result shown. Rows were chosen to be rich in hits. Some 5.9% of all compounds tested hit in one or more screens of this group.

SMILES	HSP90 refold inh	HSF-1 act	NR0B1 inh	AHR act	HSF1 inh	GAA850 FXN act
Cc1c(Cl)cccc1NC(=O)Nc1c(C)n(C)n(-c2ccccc2)c1=O	-6	3	0	7	3	0
NC(=O)c1cccc(-c2coc3c(C(=O)NCc4ccccc4)cccc23)c1	/	/	/	/	/	0
CCC(C)c1ccc(O)c(NC(=O)c2cccnc2)c1 (stereo unspecified)	-1	-5	-1	60*	0	-1
CCOC(=O)c1cc(S(=O)(=O)N2CCN(c3ccccc3OC)CC2)cn1C	-5	-4	0	0	-6	0
CCC(=O)Nc1ccc(C(=O)CSc2nc3ccccc3cc2CC)cc1	1	/	-1	51*	/	1
CC(=O)Nc1ccc(Nc2nc(-c3sc(C)nc3C)cs2)cc1	-2	-7	-3	-3	-2	3
O=C1c2ccccc2-c2nc3ccccc3cc21	0	25	4	29	12	6
CCCCc1nc2cc(C(=O)N3CCCC(COC)C3)ccc2o1 (stereo unspecified)	-5	38	1	15	17	4
CC(C)c1nnc(NC(=O)c2nc(S(=O)(=O)Cc3ccccc3)ncc2Cl)s1	8	-87	3	-3	-86*	-9
CC(C)NS(=O)(=O)c1ccc(CCC(=O)N2CCCCC2)cc1	-2	5	0	0	-5	3
O=C(c1cc(-c2cccs2)nc2ccccc12)N1CCN(CCO)CC1	/	/	-2	/	/	1
CC(C)(C)N(Cc1ccccc1)C(=O)COC(=O)c1ccc(N2CCCC2=O)cc1	/	/	0	0	/	1
Cc1ccc2nc(-c3ccc(NC(=O)CSc4nccc(=O)[nH]4)cc3)sc2c1	8	2	2	-10	-7	1
O=C(CN1CC(=O)Oc2ccccc21)OCC(=O)c1cccc(Br)c1	2	53*	1	10	31	1
COc1cccc(C2=CC(=O)C(C(C)(C)C)N2C(C)(C)C)c1 (stereo unspecified)	/	/	0	/	/	-3
Nn1c(SCC(=O)N2CCCC2)nnc1C1CCCCC1	/	/	1	/	/	0
O=C(C1CC1)N1CCC(C(O)(c2ccccc2)c2ccccc2)CC1	4	-1	5.1*	-3	-1	0
CCN(c1ccc(OC)cc1)S(=O)(=O)c1csc(C(=O)N2CCCC2)c1	-2	0	0	0	-2	3
O=C(N/N=C/c1cc([N+](=O)[O-])ccc1O)c1ccncc1	-3	-61	0	12	-54*	0
CCOc1cccc(/C=N/N=C/c2cccc(OCC)c2O)c1O	1	6	-1	/	-3	2
CCN(C(=O)CSc1nnc(COc2ccccc2F)n1N)c1c(N)n(Cc2ccccc2)c(=O)[nH]c1=O	/	/	1	/	/	2
COc1ccc(-c2csc(Nc3ccccc3)[n+]2CC(O)c2ccc([N+](=O)[O-])cc2)cc1 (stereo unspecified)	1	41	0	47*	11	0
CC(NC(=O)COC(=O)/C=C/c1ccc([N+](=O)[O-])cc1)c1ccccc1 (stereo unspecified)	0	11	-1	-2	7	2
COc1ccc(C(C)NC(=O)C2C(=O)NC3(C)CC2c2ccccc2O3)cc1 (stereo unspecified)	4	-5	-2	-1	-1	2
COc1cc(SSc2cc(OC)cc([N+](=O)[O-])c2N)c(N)c([N+](=O)[O-])c1	6	88*	1	7	38	3
SMILES	HSP90 refold inh	HSF-1 act	NR0B1 inh	AHR act	HSF1 inh	GAA850 FXN act
O=C(c1cc2c(s1)-c1ccccc1OC2)N1CCN(c2ccccn2)CC1	-1	-6	5.4*	7	1	0
N#Cc1c(Cl)nc(N/N=C/c2ccccc2)c(Cl)c1Cl	2	63*	0	22	37	1
COc1ccc(-c2nc3cccc(C)n3c2NCc2ccco2)cc1OC	2	-21	-1	57*	-3	1
Oc1ccc(/C=N/NC(=S)Nc2cccnc2)c(O)c1	1	-1	-1	60*	-2	3
Cc1sc2nc(C)n(/N=C/c3ccccc3O)c(=O)c2c1C	-1	-5	0	2	-1	1
Cc1cc(C)c(NC(=O)COC(=O)Cc2cccs2)c(C)c1	/	-1	0	5	-8	0
Cc1cc(C)cc(NC(=S)Nc2cccc3ccccc23)c1	3	-4	0	69*	-8	-1
COc1ccc(C(=O)N=c2sc3c(C)ccc(OC)c3n2C)cc1OC	9	62*	-1	21	42	6
COc1ccc(Cl)cc1N/C(N)=N/c1nc(C)cc(C)n1	5	24	0	41	5	-1
S=C(NCCNC(=S)Nc1ccccc1Cl)Nc1ccccc1Cl	-6	-8	0	0	5	0
CC1CCCC(C)N1C(=O)COC(=O)CNC(=O)c1ccc(Cl)cc1Cl (stereo unspecified)	/	-8	2	0	-9	1
CCOc1cc2c(cc1/C=C/C(=O)O)OC(C)C2 (stereo unspecified)	0	6	4.7*	0	5	0
COc1ccccc1-c1sc2cc3c(cc2c1C#Cc1cncn1C)OCO3	/	/	-1	65*	/	0
COc1ccc2c(c1)CCc1c(C(=O)NCC(C)C)noc1-2	4	58*	5.6*	-3	34	5
CC(NC(=O)/C=C/c1ccco1)c1nc2ccccc2n1Cc1ccccc1F (stereo unspecified)	-1	65*	0	0	33	3
CC(=O)C1=C(C)OC2(O)c3ccccc3C(=O)C12O (stereo unspecified)	2	59*	/	-2	14	1
COC(=O)c1nn(-c2ccc3c(c2)OCO3)cc1O	9	26	1	8	15	0
Cc1ccc(C(=O)/C=C\C(=O)c2ccc(C)cc2)cc1	4	294*	0	0	231	4
CCc1ccccc1NC(=O)Nc1ccc(F)cc1F	4	13	0	4	-4	-1
Cc1ccc(/C=N\NC(=O)c2csnn2)cc1	3	37	2	49*	17	3
O=C(C1=NN[C@@H]2C(=O)N(c3cccc(F)c3)C(=O)[C@H]12)c1ccc2ccccc2n1	1	0	0	99*	6	1
Cc1c(N2C(=O)c3cccc4cccc(c34)C2=O)c(=O)n(-c2ccccc2)n1C	6	9	1	2	-4	-3
